Most compounds without a hit are left out; they make up all but 7% or so of the library.
D3 ag: D3 dopamine receptor (human) agonism | P35462 | D3R DiscoveRx beta-arrestin cells, luminescence, 90 min | max activation, % | actives 0.58% (n = 410,000); in the data active = max activation above about 30%; note: 0% is about no effect
Target sequence (P35462 whole entry, looked up): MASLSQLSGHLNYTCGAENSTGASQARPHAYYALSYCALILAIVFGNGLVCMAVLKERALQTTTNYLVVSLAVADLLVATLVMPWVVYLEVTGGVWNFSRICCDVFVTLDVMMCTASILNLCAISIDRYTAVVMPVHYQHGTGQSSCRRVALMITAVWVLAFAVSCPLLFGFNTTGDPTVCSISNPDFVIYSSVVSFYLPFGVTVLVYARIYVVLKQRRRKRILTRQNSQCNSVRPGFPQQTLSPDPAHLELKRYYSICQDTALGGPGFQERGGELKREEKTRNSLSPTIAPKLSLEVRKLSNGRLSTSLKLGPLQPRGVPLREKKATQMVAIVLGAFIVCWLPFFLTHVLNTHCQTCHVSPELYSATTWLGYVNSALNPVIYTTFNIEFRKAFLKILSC
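Agonist-mode cell screen: cells plated at 1500/well and incubated overnight at 37 °C, then exposed to library compounds for 90 min at 37 °C. Detection reagent was added for 30–60 min at room temperature, and luminescence was read.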
ATXN viability: reduces viability in counter-screen for ATXN expression inhibitors. S2 cells (HEK-293 line with an ATXN2-luciferase reporter) viability, CellTiter-Fluor protease fluorescence, 24 h. Potency, µM (top dose mostly 56.7 µM), usual class: cytotoxic. actives 0.49% (n = 400,000); note: potency is the fitted concentration of half-maximal effect; nearly all actives have a fitted effect of over 40% in size
D3 antag: antagonists of human D3 dopamine receptor; P35462; D3R cells, DiscoveRx beta-arrestin luminescence, antagonist mode; active compounds read low; max response, negative = inhibition, %; actives 2.5% (n = 360,000); in the data active = max response below about -50%; inconclusive = no clear call, values can overlap the other calls; note: % is set by controls: 0 for no effect and ±100 for the full control effect
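Cells plated overnight at 1500 cells/well, then exposed to library compounds with dopamine controls for 90 minutes at 37 degrees C. DiscoveRx reagent added for 30–60 minutes at room temperature; luminescence read, quantitative HTS format.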
ATXN2 expr inh: ATXN2 expression inhibition. HEK-293 ATXN2-luciferase reporter, luminescence, 24 h. Potency, µM (highest dose often 57 µM), for the others: at the top dose activity change, negative = inhibition, usual class: inhibitors. actives 0.72% (n = 360,000); note: potency is the fitted concentration of half-maximal effect; % is set by controls: 0 for no effect and ±100 for the full control effect; nearly all actives have a fitted effect of over 55% in size
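ATXN2-luciferase reporter cells (luciferase flanked by upstream and downstream ATXN2 gene portions) were treated 24 h at 37 °C with compounds at up to 57 uM. SteadyGlo luminescence gave expression; GF-AFC fluorescence gave viability.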
Integrin act MD: activators of alpha7 integrin expression for muscular dystrophy | alpha7betagal myoblasts, beta-gal FDG fluorescence, 48 h | Potency, µM (top dose mostly 38.3 µM), for inactives: at the top dose activation, actives largely listed as activators | actives 0.064% (n = 350,000);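 note: potency is the fitted concentration of half-maximal effect; 100% = response of the positive control SU9516; nearly all actives have a fitted effect of over 60% in size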
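Alpha7betagal+/- myoblasts (passage 13) were plated 16-24 hr, then exposed to compounds (1:260 dilution of DMSO stock) for 48 hours at 37C. After MPER lysis, β-galactosidase reporter activity was read as FDG fluorescence (ex 480/em 540) after 30 minutes.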
IL1B secr inh: inhibitors of inflammasome signaling (IL-1 beta secretion) | actives 4.7% (n = 360,000) | AID 743279 | activity change, % at 57.5 µM | THP-1 LPS/ATP IL-1B secretion, AlphaLISA, 16 h; active compounds read low; in the data active = activity change below about -50%; inconclusive = mostly about -30% to -49%; note: % is set by controls: 0 for no effect and ±100 for the full control effect
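Secreted IL-1B measured by AlphaLISA bead assay after 16 h compound exposure of THP-1 cells; compounds (final up to 57.5 uM) added 1 h before LPS (250 ng/mL) and ATP (1.25 mM) stimulation; lower signal means less secretion.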
* = called active by the depositor; i = inactive; u = inconclusive; x = not tested or not shown; [ ] = remark or other dose. Unless noted, calls come from the whole dose curve; as a rule, active = well fitted curve in the direction sought with a large enough effect; inconclusive = small, poorly fitted or top-dose-only effect, or another doubt; inactive = no such curve, though single readings can be large; an effect the other way counts as inactive or inconclusive.

SMILES	D3 ag	ATXN viability	D3 antag	ATXN2 expr inh	Integrin act MD	IL1B secr inh
COc1ccc(C(=O)/C=C/c2ccc(OC(=O)c3cc(OC)c(OC)c(OC)c3)cc2)cc1	25.3	u	19.1	-20.6%	27.2%	-83.0*
Fc1ccccc1CSc1nnc2ccc(-c3ccncc3)nn12	1.5	i	-8.6	20.0%	4.0%	-23.1
Cc1cc(C)c2nc(N3CCC(C(=O)N4CCCC4)CC3)sc2c1	8.5	i	16.1	2.6%	0.1%	-13.6
CC(C)c1ccc(NC(=O)C2(C)Cc3c(-c4cccc(C(N)=O)c4)ccnc3O2)cc1 (stereo not given)	4.3	u	-23.1	u	x	-69.1*
Cc1cc(C)c(Cc2c(C)nc3c(C(=O)NCc4ccco4)cnn3c2C)c(C)c1	-1.0	20µM*	-14.5	14.1µM*	-28.2%	-1.4
Cc1cccc(C)c1NC(=O)CCN1C(=O)C2C3CCC(C3)C2C1=O (stereo not given)	2.9	i	14.6	-4.4%	-13.0%	-1.6
N#C/C(=N\Nc1ccc([N+](=O)[O-])cc1)C(N)=S	-6.4	22.4µM*	-7.9	-37.2%	17.0%	-65.9*
c1ccc(-n2ncc3c(N4CCCCC4)ncnc32)cc1	2.7	i	-24.1	12.6µM*	17.3%	-4.6
Cc1cc(Cl)ccc1OCC(=O)N1CCCCC1	-0.2	i	1.1	27.7%	-3.5%	-5.5
COc1ccc(CN(C)C[C@@H]2OCCCC[C@H](C)Oc3ccc(NC(=O)Nc4ccc(F)cc4)cc3C(=O)N([C@H](C)CO)C[C@H]2C)cc1	4.0	17.8µM*	-14.2	u	-59.1%	u
O=C(Nc1ccc(N2CCOCC2)cc1)c1cc2c(s1)CCCCC2	-20.4	i	0.0	-12.2%	6.5%	-80.3*
CC(C)CCN1CCN(CCCc2ccccc2)CC1CCO (stereo not given)	-14.9	i	-15.0	-3.5%	-38.5%	-13.2
N#Cc1cc(N2CCCCC2)c([N+](=O)[O-])cc1C#N	-4.1	i	-9.0	-12.9%	u	-10.5
Cc1noc(C)c1COC(=O)c1cnc(Cl)c(Cl)c1	3.8	i	0.1	13.2%	-31.2%	-54.1*
COc1cc(SC)ccc1C(=O)OCC(=O)NC1CCCC1	-2.7	i	-3.6	27.7%	-5.3%	11.4
Cc1ccc([N+](=O)[O-])c(OCCN2CCc3ccccc3C2)c1	15.3	i	-59.6*	-4.3%	-34.1%	0.0
CN(C)C(=O)CN1C(=O)C2CCCCN2C(=O)c2ccccc21 (stereo not given)	2.6	i	0.8	4.6%	21.9%	2.8
NCCCC[C@H](N[C@@H](CCc1ccccc1)C(=O)O)C(=O)N1CCC[C@H]1C(=O)O	11.3	i	2.2	-9.2%	2.9%	4.6
COc1cc(/C=C/C(=O)c2ccc(F)cc2)cc(OC)c1OC	-2.9	i	2.0	-23.2%	-65.1%	-74.0*
Cc1ccc(COc2ccc(CNCCCN3CCCCCC3=O)cc2)cc1	-12.0	i	-6.6	-2.8%	-67.4%	-63.8*
COc1ccc(CNCCS(=O)(=O)NC2CCCCC2)cc1	-43.9	i	-52.7*	5.7%	16.8%	24.3
C[C@@H]1CN([C@@H](C)CO)C(=O)c2cc(NC(=O)Nc3ccc(F)cc3)ccc2O[C@@H]1CN(C)Cc1ccc(Oc2ccccc2)cc1	-13.1	25.1µM*	-26.2	0.0%	-1.6%	0.0
Cc1cccn2c(=O)nc(SCC(=O)N3CCC(Cc4ccccc4)CC3)nc12	-34.8	i	-58.5*	-9.1%	16.5%	-24.1
O=C(c1ccccc1NS(=O)(=O)c1ccc(F)cc1)N1CCCCC1	-8.5	i	-20.7	6.7%	-8.5%	9.1
O=C1/C(=C/c2ccc(C(=O)O)cc2)CCC/C1=C\c1ccc(C(=O)O)cc1	0.4	u	10.2	-2.0%	7.8%	-4.5
Cn1nc(-c2ccc(Cl)cc2)c2cc(C(=O)N3CCN(c4ccccn4)CC3)sc21	4.6	i	9.2	-10.3%	-1.3%	1.2
COc1ccc(NC(=O)C(=O)NCCC2CCCCN2S(=O)(=O)c2ccc(F)cc2)cc1 (stereo not given)	-13.8	i	-19.3	2.51µM*	-23.0%	-7.4
CN(C)S(=O)(=O)c1cccc(NC(=O)CSc2nncn2-c2ccccc2)c1	5.3	i	6.1	-7.3%	-48.5%	0.0

Screening results from PubChem.
